Inconclusive results are not listed. A number with no mark means an inactive call. Active and inactive are the calls of the source. The call rests on the fitted dose curve; in most records, active means well fitted inhibition curve with a large enough effect; inconclusive means small, poorly fitted or top-dose-only effect; inactive means flat fitted curve, though single readings scatter.
The molecules below were run against Lysine-specific demethylase 5B (Homo sapiens) (UniProt Q9UGL1) (assay: Optimization screen for KDM5B Histone Demethylases FDH coupled qHTS against the LOPAC library (AID 1347166; further: 0% is about no effect)). Conditions: KDM5B demethylation, FDH-coupled NADH fluorescence (FDH is formaldehyde dehydrogenase); at 57.5 µM (top of the series).
Sequence of Lysine-specific demethylase 5B (Homo sapiens) (Q9UGL1 whole entry, looked up): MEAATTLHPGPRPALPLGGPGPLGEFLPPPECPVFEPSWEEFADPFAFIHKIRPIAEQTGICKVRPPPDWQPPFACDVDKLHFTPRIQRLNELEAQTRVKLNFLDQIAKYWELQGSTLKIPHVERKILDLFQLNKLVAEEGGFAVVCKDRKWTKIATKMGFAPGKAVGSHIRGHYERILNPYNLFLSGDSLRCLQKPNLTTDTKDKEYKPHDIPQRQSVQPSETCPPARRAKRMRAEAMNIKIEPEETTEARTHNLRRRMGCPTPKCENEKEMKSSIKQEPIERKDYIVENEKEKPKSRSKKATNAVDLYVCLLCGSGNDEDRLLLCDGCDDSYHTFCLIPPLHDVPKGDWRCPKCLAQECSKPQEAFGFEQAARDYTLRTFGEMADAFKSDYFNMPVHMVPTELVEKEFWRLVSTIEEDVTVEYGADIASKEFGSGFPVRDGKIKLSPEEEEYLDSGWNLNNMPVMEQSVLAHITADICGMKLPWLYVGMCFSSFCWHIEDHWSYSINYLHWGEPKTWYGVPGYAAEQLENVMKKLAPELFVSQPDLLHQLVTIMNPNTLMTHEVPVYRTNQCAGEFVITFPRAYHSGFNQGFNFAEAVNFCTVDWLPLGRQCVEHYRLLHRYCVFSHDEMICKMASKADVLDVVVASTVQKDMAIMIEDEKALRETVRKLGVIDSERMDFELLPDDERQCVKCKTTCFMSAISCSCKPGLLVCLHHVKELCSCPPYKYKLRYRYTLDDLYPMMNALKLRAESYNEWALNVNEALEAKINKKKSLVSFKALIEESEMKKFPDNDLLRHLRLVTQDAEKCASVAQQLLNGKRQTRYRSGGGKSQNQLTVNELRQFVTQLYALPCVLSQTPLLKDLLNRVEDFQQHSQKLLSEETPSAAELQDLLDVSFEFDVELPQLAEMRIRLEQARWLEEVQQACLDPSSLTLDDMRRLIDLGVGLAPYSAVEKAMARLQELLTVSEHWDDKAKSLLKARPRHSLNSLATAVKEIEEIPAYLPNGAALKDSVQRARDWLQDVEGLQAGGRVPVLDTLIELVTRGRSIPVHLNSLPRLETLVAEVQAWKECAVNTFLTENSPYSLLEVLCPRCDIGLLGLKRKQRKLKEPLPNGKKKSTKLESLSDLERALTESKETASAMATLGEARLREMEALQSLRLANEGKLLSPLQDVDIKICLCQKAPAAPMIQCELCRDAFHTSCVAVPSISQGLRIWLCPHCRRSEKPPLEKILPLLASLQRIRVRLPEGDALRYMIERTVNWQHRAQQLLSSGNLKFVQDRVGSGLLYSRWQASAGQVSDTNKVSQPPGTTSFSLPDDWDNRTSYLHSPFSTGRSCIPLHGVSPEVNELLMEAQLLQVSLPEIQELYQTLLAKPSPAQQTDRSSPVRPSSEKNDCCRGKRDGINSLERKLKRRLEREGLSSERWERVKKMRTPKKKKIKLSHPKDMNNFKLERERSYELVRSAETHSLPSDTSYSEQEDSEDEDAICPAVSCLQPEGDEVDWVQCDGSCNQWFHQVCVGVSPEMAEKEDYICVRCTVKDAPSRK
Procedure, shortened: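 KDM5BDeltaAP (200nM final) in 50mM HEPES pH 7.5, 0.01% Tween-20 was preincubated with compound for 10 min at room temperature. A substrate mix of 12.5uM H3K4Me3, 25uM a-ketoglutarate, ascorbate, Fe2+, NAD+ and formaldehyde dehydrogenase was then added. NADH fluorescence (340/450 nm) was read initially and after 30 min.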

Structure (SMILES) | activity, negative = inhibition
N#CC(=C(\N)Sc1ccccc1N)/C(C#N)=C(/N)Sc1ccccc1N | -5.86%
CCC1(O)CC2CN(CCc3c([nH]c4ccccc34)[C@@](C(=O)OC)(c3cc4c(cc3OC)N(C=O)C3[C@]45CCN4CC=C[C@@](CC)([C@@H](OC(C)=O)[C@]3(O)C(=O)OC)[C@H]45)C2)C1 (stereo not given in full) | -9.11%
COC(=O)C(N)Cc1ccc(Cl)cc1 (stereo not given) | -3.16%
CC(=O)C(C)=O | -10.5%
CN1CC(O)C(O)C(O)C1CO (stereo not given) | -6.96%
NC1(C(=O)O)CCCCC1 | -8.23%
O=C(O)C1CCNCC1 | -5.33%
CN1C2CCC1CC(OC(c1ccccc1)c1ccccc1)C2 (stereo not given) | -5.47%
O=c1cc(-c2ccccc2F)[nH]c2cc3c(cc12)OCO3 | -604% (active)
CCCCCCCCCC(=O)NC(CN1CCOCC1)[C@H](O)c1ccccc1 (stereo not given in full) | -9.31%
CSc1nc(N)c2ncn([C@@H]3O[C@H](COP(=O)(O)OP(=O)(O)O)C(O)[C@H]3O)c2n1 (stereo not given in full) | -13.8%
OC[C@H]1NC[C@@H](O)[C@@H]1O | 1.64%
COC1(C2=NCCN2)COc2ccccc2O1 (stereo not given) | -3.68%
NOCC(=O)O | -4.09%
C=C1C[C@@]23CC[C@H]4[C@@](C)(CCC[C@@]4(C)C(=O)OC4OC(CO)C(O)C(O)C4O)[C@@H]2CC[C@]1(OC1OC(CO)C(O)C(O)C1OC1OC(CO)C(O)C(O)C1O)C3 (stereo not given in full) | -7.5%
CC(N)=O | -7.02%
CCCCCCC/C=C\CCCCCCCCC(=O)O | -29.9%
Cc1ccc([N+](=O)[O-])cc1S(=O)(=O)N(C)C | -0.674%
CCCCS(=N)(=O)CC[C@H](N)C(=O)O (stereo not given in full) | -2.9%
CN1CCC2(CCN3CCc4c(oc5ccccc45)C3C2)N(C)C1=O (stereo not given) | -3.3%

From PubChem BioAssay (NCATS)
